Several values for one entry are separate records, joined by “and”; a condition that tells them apart may be missing. Equal values may be shown once. Among all 5,500 compounds or so, about 2,000 (36%) were called active. About 18% were inconclusive and are not listed. Cut-off read from the data, not from the text of the source: active = normalized growth mostly below about 0.91 (no sharp cut-off); inconclusive = no clear call, values can overlap the other calls; inactive = mostly above about 0.92. The list shows a part of the results.
Assay: chemical genetic growth profiling, strain panel (AID 1159580);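 note: tested at 20 µM; growth read once vehicle control cultures reached saturation at 30 °C; 1 = growth at the plate median or of vehicle wells; lower values mean less growth of the strain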
Settings: S. cerevisiae deletion strains, growth OD

Measured: normalized growth

CC(C)=CCc1c2c(c3occ(-c4ccc(O)c(O)c4)c(=O)c3c1O)C=CC(C)(C)O2
active: locus YBR021W, strain FUR4, stronger effect = lower value 0.518 | locus YBR229C, strain ROT2, stronger effect = lower value 0.548 | locus YBR231C, strain swc5, stronger effect = lower value 0.895 | locus YCL029C, strain bik1, stronger effect = lower value 0.616 | locus YDL035C, strain GPR1, stronger effect = lower value 0.238 | locus YDL074C, strain BRE1, stronger effect = lower value 0.313 | locus YDL101C, strain DUN1, stronger effect = lower value 0.256 | locus YDL134C, strain PPH21, stronger effect = lower value 0.235 | locus YDL192W, strain arf1, stronger effect = lower value 0.66 | locus YDR069C, strain doa4, stronger effect = lower value 0.845 | locus YDR101C, strain arx1, stronger effect = lower value 0.747 | locus YDR162C, strain NBP2, stronger effect = lower value 0.155 | locus YDR318W, strain mcm21, stronger effect = lower value 0.721 | locus YDR388W, stronger effect = lower value 0.776 | locus YDR502C, strain sam2, stronger effect = lower value 0.674 | locus YEL061C, strain CIN8, stronger effect = lower value 0.406 | locus YER015W, strain faa2, stronger effect = lower value 0.909 | locus YER155C, strain BEM2, stronger effect = lower value 0.544 | locus YER167W, strain BCK2, stronger effect = lower value 0.545 | locus YGL086W, strain mad1, stronger effect = lower value 0.67 | locus YGL173C, strain kem1, stronger effect = lower value 0.887 | locus YGL248W, strain PDE1, stronger effect = lower value 0.257 | locus YGR078C, strain PAC10, stronger effect = lower value 0.457 | locus YGR135W, strain pre9, stronger effect = lower value 0.586 | locus YGR252W, strain gcn5, stronger effect = lower value 0.557 | locus YHR079C, strain IRE1 (second series), stronger effect = lower value 0.722 | locus YHR094C, strain hxt1, stronger effect = lower value 0.888 | locus YHR129C, strain ARP1, stronger effect = lower value 0.457 | locus YHR200W, strain rpn10, stronger effect = lower value 0.724 | locus YIL066C, strain RNR3, stronger effect = lower value 0.227 | locus YIL073C, strain SPO22, stronger effect = lower value 0.137 | locus YIR030C, strain dcg1, stronger effect = lower value 0.811 | locus YJL134W, strain LCB3, stronger effect = lower value 0.677 | locus YJL164C, strain tpk1, stronger effect = lower value 0.91 | locus YJL168C, strain set2, stronger effect = lower value 0.916 | locus YJL187C, strain SWE1 (second series), stronger effect = lower value 0.161 | locus YJR043C, strain POL32, stronger effect = lower value 0.255 | locus YJR075W, strain HOC1, stronger effect = lower value 0.468
inactive: locus YAL021C, strain ccr4, stronger effect = lower value 0.95 | locus YAL026C, strain drs2, stronger effect = lower value 0.945 | locus YAL030W, strain snc1, stronger effect = lower value 0.961 | locus YBL061C, strain skt5, stronger effect = lower value 0.949 | locus YBR009C, strain hhf1, stronger effect = lower value 0.931 | locus YBR023C, strain chs3, stronger effect = lower value 0.937 | locus YBR171W, strain sec66, stronger effect = lower value 0.98 | locus YBR279W, strain paf1, stronger effect = lower value 0.956 | locus YCL011C, strain gbp2, stronger effect = lower value 0.944 | locus YCL016C, strain dcc1, stronger effect = lower value 0.961 | locus YCL069W, strain vba3, stronger effect = lower value 0.992 | locus YCR088W, strain abp1, stronger effect = lower value 0.997 | locus YDL005C, strain med2, stronger effect = lower value 0.988 | locus YDL040C, strain nat1, stronger effect = lower value 1 | locus YDL185W, strain tfp1, stronger effect = lower value 0.966 | locus YDR001C, strain nth1, stronger effect = lower value 1 | locus YDR137W, strain rgp1, stronger effect = lower value 1 | locus YDR159W, strain sac3, stronger effect = lower value 0.959 | locus YDR195W, strain ref2 1.01 | locus YDR297W, strain sur2, stronger effect = lower value 0.924 | locus YDR334W, strain swr1, stronger effect = lower value 0.969 | locus YDR335W, strain msn5, stronger effect = lower value 0.953 | locus YDR392W, strain spt3, stronger effect = lower value 0.782 | locus YEL003W, strain gim4, stronger effect = lower value 0.932 | locus YEL037C, strain rad23, stronger effect = lower value 0.977 | locus YEL061C, strain CIN8 (second series), stronger effect = lower value 0.999 | locus YER016W, strain bim1, stronger effect = lower value 0.989 | locus YER110C, stronger effect = lower value 0.981 | locus YER111C, strain swi4, stronger effect = lower value 0.939 | locus YER155C, strain BEM2 (second series), stronger effect = lower value 0.909 | locus YFR010W, strain ubp6, stronger effect = lower value 0.946 | locus YGL078C, strain dbp3, stronger effect = lower value 0.93 | locus YGL167C, strain pmr1, stronger effect = lower value 0.986 | locus YGL227W, strain vid30, stronger effect = lower value 1 | locus YGL240W, strain doc1, stronger effect = lower value 0.994 | locus YGL253W, strain hxk2, stronger effect = lower value 0.937 | locus YHR013C, strain ard1, stronger effect = lower value 0.947 | locus YHR027C, strain rpn1, stronger effect = lower value 0.932 | locus YHR079C, strain IRE1, stronger effect = lower value 0.926 | locus YHR142W, strain chs7, stronger effect = lower value 0.948 | locus YIL125W, strain kgd1, stronger effect = lower value 0.933 | locus YJL092W, strain hpr5, stronger effect = lower value 0.983 | locus YJL095W, strain BCK1 (second series), stronger effect = lower value 0.961 | locus YJL115W, strain asf1, stronger effect = lower value 0.999 | locus YJL129C, strain trk1, stronger effect = lower value 1 | locus YJL154C, strain vps35, stronger effect = lower value 1 | locus YJL166W, strain qcr8, stronger effect = lower value 0.919 | locus YJR066W, strain TOR1, stronger effect = lower value 0.885
0.145 (active) and 0.912 (inactive): locus YJL095W, strain BCK1, stronger effect = lower value
0.197 (active) and 0.903 (inactive): locus YHR030C, strain SLT2, stronger effect = lower value

From PubChem BioAssay AID1159580 (chemical genetic matrix, 2015)
